Assay results published in PubChem BioAssay (EPA / NIEHS).
The source holds several records for some structures; these can differ, active in one and inactive in another. Active and inactive are the calls of the source. How the source made its calls: active means hit-call score of the fitted dose curve at least 0.9, where 1 is the maximum; inactive means score below 0.9.

Legend:
Conditions in all cases: mRNA level, 48 h; actives raise or lower the signal
[1] = read-out: Peroxisomal acyl-coenzyme A oxidase 1 (ACOX1) gene, ACOX1 (gene 51); test: LTEA_HepaRG_ACOX1: Life Technologies and Expression Analysis (LTEA) Assay for Peroxisomal acyl-coenzyme A oxidase 1 (ACOX1) gene using HepaRG (AID 2283467)
Method in brief: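 Measured by qRT-PCR against three housekeeping genes: ACOX1 transcript change in human HepaRG cells after 48 h dosing. Concentrations ran up to 100 uM in half-log steps. Curves were fitted bidirectionally relative to 0.5% DMSO.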

[2] = read-out: Alkaline Phosphatase, Placental (ALPP) gene, ALPP (gene 250); test: LTEA_HepaRG_ALPP: Life Technologies and Expression Analysis (LTEA) Assay for Alkaline Phosphatase, Placental (ALPP) gene using HepaRG (AID 2283468);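 on AC50: differentiated human HepaRG liver cells in serum-free induction medium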
Method in brief: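 HepaRG, 48 h plating then 48 h dosing, serum-free induction medium, 0.5% DMSO. 8 conc, half-log, max 100 uM, duplicates. Endpoint: ALPP transcript by qRT-PCR, housekeeping-normalized; gain or loss fitted vs DMSO.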

[3] = read-out: Bcl-2 (BAD) gene, BAD (gene 572); test: LTEA_HepaRG_BAD: Life Technologies and Expression Analysis (LTEA) Assay for Bcl-2 (BAD) gene using HepaRG (AID 2283469)
Method in brief: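 BAD transcript change, measured by qRT-PCR against three housekeeping genes and fitted in both directions relative to 0.5% DMSO, after 48 h chemical treatment of human HepaRG liver cells at concentrations up to 100 uM.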

[4] = read-out: Bcl-2 (BAX) gene, BAX (gene 581); test: LTEA_HepaRG_BAX: Life Technologies and Expression Analysis (LTEA) Assay for Bcl-2 (BAX) gene using HepaRG (AID 2283470)
Method in brief: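 HepaRG (human liver), 48 h exposure, duplicate wells. 8-pt curve, half-log from 100 uM, 0.5% DMSO. BAX transcript by TaqMan qRT-PCR; ACTB/GAPDH/POLR2A normalization; gain or loss vs DMSO baseline.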

[5] = read-out: adenosine kinase (ADK) gene, ADK (gene 132); test: LTEA_HepaRG_ADK: Life Technologies and Expression Analysis (LTEA) Assay for adenosine kinase (ADK) gene using HepaRG (AID 2283471)
Method in brief: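 ADK expression quantified by qRT-PCR, normalised to three housekeeping genes, after 48 h exposure of HepaRG cells to eight concentrations (top 100 uM, half-log steps, duplicate, 0.5% DMSO). Up- or down-regulation fitted relative to vehicle.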

[6] = read-out: Alpha-fetoprotein (AFP) gene, AFP (gene 174); test: LTEA_HepaRG_AFP: Life Technologies and Expression Analysis (LTEA) Assay for Alpha-fetoprotein (AFP) gene using HepaRG (AID 2283472)
Method in brief: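 HepaRG, single lot; 48 h post-plating -> serum-free induction medium; cpd 8-pt, 100 uM top, half-log, 0.5% DMSO, duplicate, 48 h. RNA -> qRT-PCR AFP, norm ACTB/GAPDH/POLR2A. Bidirectional fit vs DMSO.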

BCL2L11 (gene 10018) = test: LTEA_HepaRG_BCL2L11: Life Technologies and Expression Analysis (LTEA) Assay for Bcl-2 (BCL2L11) gene using HepaRG (AID 2283473)
Method in brief: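 Read-out is BCL2L11 transcript level by qRT-PCR, normalized to three housekeeping genes and fitted bidirectionally against 0.5% DMSO vehicle. HepaRG cells received chemicals for 48 h in serum-free induction medium, 100 uM down in half-log dilutions.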

[7] = read-out: Apolipoprotein A-V (APOA5) gene, APOA5 (gene 116519); test: LTEA_HepaRG_APOA5: Life Technologies and Expression Analysis (LTEA) Assay for Apolipoprotein A-V (APOA5) gene using HepaRG (AID 2283474)
Method in brief: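 Readout is APOA5 transcript level by qRT-PCR on Fluidigm dynamic arrays, normalized to three housekeeping genes. HepaRG cultures received chemicals for 48 h at up to 100 uM (half-log steps, 0.5% DMSO), with gain or loss scored relative to DMSO.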

[8] = read-out: Apoptosis regulator Bcl-2 (Homo sapiens) (UniProt P10415); test: LTEA_HepaRG_BCL2: Life Technologies and Expression Analysis (LTEA) Assay for Bcl-2 gene using HepaRG (AID 2283475)
Method in brief: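 HepaRG, plated 48 h then switched to serum-free induction medium; dosed 48 h, 8 conc. (max 100 uM, half-log steps), duplicate, 0.5% DMSO. Lysis in RLT, RNA isolated, TaqMan qRT-PCR for BCL2; ACTB/GAPDH/POLR2A normalisation; bidirectional fit vs DMSO.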

[9] = read-out: Bcl-2 (BID) gene, BID (gene 637); test: LTEA_HepaRG_BID: Life Technologies and Expression Analysis (LTEA) Assay for Bcl-2 (BID) gene using HepaRG (AID 2283476)
Method in brief: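 Transcript levels of BID, measured by qRT-PCR and normalized to three housekeeping genes, were fitted bidirectionally against DMSO controls. Cells were HepaRG, dosed 48 h at up to 100 uM.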

Caspase-3 (Homo sapiens) = Caspase-3 (Homo sapiens) (UniProt P42574); test: LTEA_HepaRG_CASP3: Life Technologies and Expression Analysis (LTEA) Assay for cysteine-aspartic acid protease (CASP3) using HepaRG (AID 2283477)
Sequence of Caspase-3 (Homo sapiens) (P42574 whole entry, looked up): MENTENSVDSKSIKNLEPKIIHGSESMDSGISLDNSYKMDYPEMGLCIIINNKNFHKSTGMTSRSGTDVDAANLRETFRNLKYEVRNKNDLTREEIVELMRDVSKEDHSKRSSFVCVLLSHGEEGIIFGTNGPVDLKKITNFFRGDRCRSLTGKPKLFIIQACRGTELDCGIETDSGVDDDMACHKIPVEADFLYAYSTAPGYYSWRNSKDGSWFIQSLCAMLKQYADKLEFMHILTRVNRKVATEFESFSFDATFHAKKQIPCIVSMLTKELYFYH
Method in brief: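 Read-out is CASP3 mRNA level by TaqMan qRT-PCR in human HepaRG cells after 48 h chemical exposure. Eight half-log concentrations topping at 100 uM were tested in 0.5% DMSO; gain or loss was fitted relative to DMSO.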

[10] = read-out: Cytochrome P450 (CYP24A1), CYP24A1 (gene 1591); test: LTEA_HepaRG_CYP24A1: Life Technologies and Expression Analysis (LTEA) Assay for Cytochrome P450 (CYP24A1) using HepaRG (AID 2283478)
Method in brief: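 HepaRG, 48 h chemical exposure, 8-pt half-log CRC from 100 uM, 0.5% DMSO vehicle, duplicates. Endpoint: CYP24A1 mRNA by Fluidigm TaqMan qRT-PCR, normalized ACTB/GAPDH/POLR2A; gain/loss fit vs DMSO.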

[11] = read-out: Cytochrome P450 (CYP1A2), CYP1A2 (gene 1544); test: LTEA_HepaRG_CYP1A2: Life Technologies and Expression Analysis (LTEA) Assay for Cytochrome P450 (CYP1A2) using HepaRG (AID 2283479)
Method in brief: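 CYP1A2 transcript induction or loss, quantified by Fluidigm qRT-PCR against three housekeeping genes, was fitted bidirectionally against 0.5% DMSO controls. Human HepaRG cells received eight half-log concentrations from 100 uM over 48 h.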

[12] = read-out: cysteine-aspartic acid protease (CASP8), CASP8 (gene 841); test: LTEA_HepaRG_CASP8: Life Technologies and Expression Analysis (LTEA) Assay for cysteine-aspartic acid protease (CASP8) using HepaRG (AID 2283480)
Method in brief: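 HepaRG, 48 h exposure, duplicate wells; 8 conc, half-log from 100 uM, 0.5% DMSO. Serum-free induction medium. CASP8 mRNA by TaqMan qRT-PCR, norm. ACTB/GAPDH/POLR2A; gain/loss fitted vs DMSO.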

[13] = read-out: Cytochrome P450 (CYP2B6), CYP2B6 (gene 1555); test: LTEA_HepaRG_CYP2B6: Life Technologies and Expression Analysis (LTEA) Assay for Cytochrome P450 (CYP2B6) using HepaRG (AID 2283481)
Method in brief: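 HepaRG cells plated 48 h, switched to serum-free induction medium, then dosed 48 h (8 points, half-log from 100 uM, 0.5% DMSO). RNA isolated; CYP2B6 expression measured by qRT-PCR; gain or loss fitted relative to DMSO.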

[14] = read-out: Cytochrome P450 2C19 (Homo sapiens) (UniProt P33261); test: LTEA_HepaRG_CYP2C19: Life Technologies and Expression Analysis (LTEA) Assay for CYP2C19 using HepaRG (AID 2283482)
Method in brief: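 Transcript levels of CYP2C19 were quantified by qRT-PCR after HepaRG cells were treated for 48 hours with test chemicals up to 100 uM (eight half-log concentrations, 0.5% DMSO vehicle). Gain or loss of signal was fitted relative to DMSO.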

CYP2C8 (gene 1558) = test: LTEA_HepaRG_CYP2C8: Life Technologies and Expression Analysis (LTEA) Assay for CYP2C8 using HepaRG (AID 2283483)
Method in brief: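 CYP2C8 mRNA induction or loss, by qRT-PCR normalized to ACTB/GAPDH/POLR2A, is read in HepaRG cells after 48 h treatment. Concentrations run from 100 uM down in half-log dilutions, with 0.5% DMSO as vehicle and baseline.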

CYP2C9 (gene 1559) = test: LTEA_HepaRG_CYP2C9: Life Technologies and Expression Analysis (LTEA) Assay for CYP2C9 using HepaRG (AID 2283484)
Method in brief: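 Cells plated 48 h, switched to serum-free induction medium, then treated in duplicate for 48 h at eight concentrations (max 100 uM, 0.5% DMSO). RNA then analysed by qRT-PCR for CYP2C9; curves fitted in both directions relative to DMSO.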

CYP2E1 (gene 1571) = test: LTEA_HepaRG_CYP2E1: Life Technologies and Expression Analysis (LTEA) Assay for CYP2E1 using HepaRG (AID 2283485)
Method in brief: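 Human liver line HepaRG, plated 48 h, then serum-free induction medium + chemical x 48 h; 8-pt CRC from 100 uM, half-log, 0.5% DMSO, n=2. Readout: CYP2E1 mRNA qRT-PCR vs ACTB/GAPDH/POLR2A; bidirectional fit vs DMSO.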

CYP4A11 (gene 1579) = test: LTEA_HepaRG_CYP4A11: Life Technologies and Expression Analysis (LTEA) Assay for CYP4A11 using HepaRG (AID 2283486)
Method in brief: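 HepaRG, 48 h chem exposure, 8 conc (100 uM top, half-log), 0.5% DMSO vehicle; qRT-PCR readout, housekeeping-gene normalized; bidirectional curve fit vs DMSO baseline.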

Measured: AC50

Sequence of Cytochrome P450 2C19 (Homo sapiens) (P33261 whole entry, looked up): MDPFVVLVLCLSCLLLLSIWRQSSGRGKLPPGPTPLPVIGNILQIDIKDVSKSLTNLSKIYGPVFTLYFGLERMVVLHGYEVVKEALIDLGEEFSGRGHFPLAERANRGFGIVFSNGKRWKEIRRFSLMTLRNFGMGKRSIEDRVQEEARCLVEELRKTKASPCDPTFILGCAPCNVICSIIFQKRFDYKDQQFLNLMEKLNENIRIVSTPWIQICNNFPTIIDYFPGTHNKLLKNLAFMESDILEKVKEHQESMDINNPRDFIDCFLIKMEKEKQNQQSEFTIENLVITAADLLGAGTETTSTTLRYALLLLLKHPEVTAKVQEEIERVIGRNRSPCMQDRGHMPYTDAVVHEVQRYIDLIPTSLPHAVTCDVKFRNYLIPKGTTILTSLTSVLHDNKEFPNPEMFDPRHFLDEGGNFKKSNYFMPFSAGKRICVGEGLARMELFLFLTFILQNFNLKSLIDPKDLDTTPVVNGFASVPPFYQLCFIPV
Sequence of Apoptosis regulator Bcl-2 (Homo sapiens) (P10415 whole entry, looked up): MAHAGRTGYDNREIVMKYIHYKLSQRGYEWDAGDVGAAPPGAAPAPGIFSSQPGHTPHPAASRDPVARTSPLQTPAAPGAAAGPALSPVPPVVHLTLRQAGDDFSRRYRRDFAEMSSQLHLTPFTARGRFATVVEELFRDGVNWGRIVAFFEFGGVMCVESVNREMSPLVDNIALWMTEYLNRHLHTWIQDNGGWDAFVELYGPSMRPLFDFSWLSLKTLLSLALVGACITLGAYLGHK

COP(=O)(OC)SCn1c(=O)oc2cc(Cl)cnc21
active: BCL2L11 (gene 10018) 50 µM | [7] 0.282 µM | [8] 50 µM | [9] 3.16 nM | [13] 50 µM | [14] 50 µM | CYP2C9 (gene 1559) 36.9 µM | CYP4A11 (gene 1579) 36.2 µM
inactive: all other assays above

CCOC(=O)CC(SP(=O)(OC)OC)C(=O)OCC (stereo not given)
active: [13] 50 µM | CYP2E1 (gene 1571) 25.1 µM
inactive: all other assays above

CCc1cccc(C)c1N(C(=O)CCl)C(C)COC (stereo not given)
active: [6] 77.1 µM | [13] 14.2 µM | [14] 16 µM | CYP2E1 (gene 1571) 50 µM
not listed: CYP2C8 (gene 1558)
inactive: all other assays above

CN(C)[C@@H]1C(=O)C(C(N)=O)=C(O)[C@@]2(O)C(=O)C3=C(O)c4c(O)cccc4[C@@](C)(O)[C@H]3[C@H](O)[C@@H]12
active: CYP2E1 (gene 1571) 50 µM | CYP4A11 (gene 1579) 38.6 µM
inactive: [1] | [2] | [3] | [4] | [5] | [6] | BCL2L11 (gene 10018) | [7] | [8] | [9] | Caspase-3 (Homo sapiens) | [10] | [11] | [12] | [14] | CYP2C8 (gene 1558) | CYP2C9 (gene 1559) | CYP2E1 (gene 1571) | CYP4A11 (gene 1579)

C=C(C)[C@H]1Cc2c(ccc3c2O[C@@H]2COc4cc(OC)c(OC)cc4[C@@H]2C3=O)O1
active: [1] 11.7 µM | [2] 384 nM | [4] 6.55 µM | [6] 0.985 µM | BCL2L11 (gene 10018) 1.07 µM | [7] 12.9 µM | [8] 2.94 µM | [11] 679 nM | [13] 0.5 µM | [14] 2.75 µM | CYP2C8 (gene 1558) 1.36 µM | CYP2C9 (gene 1559) 3.67 µM | CYP2E1 (gene 1571) 0.591 µM | CYP4A11 (gene 1579) 0.838 µM
inactive: [3] | [5] | [9] | Caspase-3 (Homo sapiens) | [10] | [12]
